Shown are actives, neighbours in structure and some others; about 0.55% of the full set was active somewhere.
EPAC1 ag – EPAC1 (human) agonism | Potency, µM (series often up to 154 µM), for inactives: at the highest dose activation, hits mostly activators | EPAC1 agonist qHTS, biochemical assay; response scale: 100% = response to 6.5 mM cAMP | AID 720707 | 360,000 compounds, 0.073% hits | O95398; also: nearly all actives have a fitted effect of over 60% in size
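EPAC1 100 nM, Rap1B–BODIPY-GDP 250 nM, unlabeled GDP 50 uM; compound titration; 5 min RT; kinetic read ex480/em540 at 5-min intervals ×30 min; data normalized to 6.5 mM cAMP agonist control.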
GLP1R cytotox – cytotoxicity counter-screen for GLP-1 receptor inverse agonists; HEK293 cAMP-luciferase reporter cells, luminescence, 24 h; Potency, µM (titrated, usually from 38.3 µM), for the others: at the highest dose activity change, negative = inhibition, most hits filed as inhibitors; 410,000 compounds, 0.13% hits;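 also: loss of luciferase light is scored as toxicity; % is scaled to controls: 0 for no effect and ±100 for the full control effect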
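Compound-treated cells are incubated 24 hr at 37 deg C under 5% CO2 after a 12 hour attachment period, then luciferase detection reagent is added and luminescence is measured following 12 min at room temperature; lowered signal indicates toxicity.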
EPAC1 antagonist – EPAC1 (human) antagonism | O95398 | EPAC1 GEF assay, Rap1b-BODIPY-GDP exchange fluorescence | Potency, µM (doses to about 115 µM), inactives show top-dose activity change, negative = inhibition, actives largely listed as inhibitors | 360,000 compounds, 0.14% hits;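 also: plate controls were vehicle for no effect and positive control for full effect; nearly all actives have a fitted effect of over 50% in size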
EPAC2 antag – blocks human EPAC2 exchange factor; Q8WZA2; EPAC2 GEF exchange of Rap1B-BODIPY-GDP, fluorescence; Potency, µM (titrated, usually from 114 µM), without a hit: top-dose activity, negative = inhibition, most hits filed as inhibitors; 360,000 compounds, 0.18% hits; also: % is scaled to controls: 0 for no effect and ±100 for the full control effect; nearly all actives have a fitted effect of over 45% in size
Target sequence (Q8WZA2 whole entry, looked up): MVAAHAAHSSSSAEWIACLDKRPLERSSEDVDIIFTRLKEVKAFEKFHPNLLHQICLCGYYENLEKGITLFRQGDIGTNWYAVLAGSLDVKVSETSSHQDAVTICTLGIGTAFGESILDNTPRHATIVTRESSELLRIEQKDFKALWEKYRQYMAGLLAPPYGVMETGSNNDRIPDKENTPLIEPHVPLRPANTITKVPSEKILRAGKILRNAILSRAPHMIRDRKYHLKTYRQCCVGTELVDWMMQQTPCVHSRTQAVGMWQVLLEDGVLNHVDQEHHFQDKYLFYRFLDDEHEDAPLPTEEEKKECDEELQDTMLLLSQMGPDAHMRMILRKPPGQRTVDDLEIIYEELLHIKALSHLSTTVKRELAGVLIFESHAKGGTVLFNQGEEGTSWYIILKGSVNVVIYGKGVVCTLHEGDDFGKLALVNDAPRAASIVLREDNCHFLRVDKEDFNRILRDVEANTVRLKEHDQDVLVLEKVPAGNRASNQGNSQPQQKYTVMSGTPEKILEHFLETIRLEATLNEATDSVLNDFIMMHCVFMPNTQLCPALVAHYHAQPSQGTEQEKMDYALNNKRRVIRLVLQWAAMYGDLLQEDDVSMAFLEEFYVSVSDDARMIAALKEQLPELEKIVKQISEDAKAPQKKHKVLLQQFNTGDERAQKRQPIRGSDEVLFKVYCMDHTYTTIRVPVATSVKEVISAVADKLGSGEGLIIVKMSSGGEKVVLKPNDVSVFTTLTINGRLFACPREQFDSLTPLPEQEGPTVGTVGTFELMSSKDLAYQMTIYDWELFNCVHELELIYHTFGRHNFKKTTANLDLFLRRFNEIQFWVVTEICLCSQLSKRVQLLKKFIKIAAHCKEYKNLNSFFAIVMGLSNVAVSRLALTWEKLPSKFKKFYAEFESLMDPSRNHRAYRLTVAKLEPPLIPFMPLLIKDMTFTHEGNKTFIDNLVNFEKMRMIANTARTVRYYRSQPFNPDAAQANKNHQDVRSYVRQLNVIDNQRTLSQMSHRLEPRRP
EPAC2 ag – activates human EPAC2 exchange factor. EPAC2 activation, biochemical qHTS; response scale: 100% = 6.5 mM cAMP response. Potency, µM (top dose mostly 154 µM), for inactives: at the highest dose activation, usual class: activators. AID 720711. 360,000 compounds, 0.079% hits; also: nearly all actives have a fitted effect of over 50% in size
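Compounds were added across a concentration range to EPAC2 (100 nM), RAP1B-BODIPY-GDP (250 nM) and GDP (50 uM). After 5 min at room temperature, fluorescence was recorded at 5-min intervals for 30 min.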
USP1 inh – USP1/UAF1 (human) deubiquitinase inhibition; O94782; recombinant USP1/UAF1, Ub-Rhodamine cleavage fluorescence; Potency, µM (doses to about 57.1 µM), for the others: top-dose activity change, negative = inhibition, usual class: inhibitors; 390,000 compounds, 0.23% hits; AID 743255; also: % is scaled to controls: 0 for no effect and ±100 for the full control effect; nearly all actives have a fitted effect of over 60% in size
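High-throughput fluorogenic screen: 1nM USP1/UAF1 complex, Ub-Rho substrate 150nM final, 50mM HEPES pH 7.8 with 0.5mM EDTA, 0.1 mg/ml BSA, 1mM TCEP and 0.01% Tween-20.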
An asterisk follows results filed as active; ? = inconclusive; . = not tested or not shown. Calls follow the shape of the dose curve; as a rule, active = well fitted curve in the direction sought with a large enough effect; inconclusive = small, poorly fitted or top-dose-only effect, or another doubt; inactive = no such curve, though single readings can be large; an effect the other way counts as inactive or inconclusive. Potency is read from the fitted curve at half-maximal effect.

SMILES	EPAC1 ag	GLP1R cytotox	EPAC1 antagonist	EPAC2 antag	EPAC2 ag	USP1 inh
CCc1nc2c(OCc3ccc(OC)cc3)cccn2c1N(C)C(=O)c1ccc(OC)cc1	4%	-6%	7%	?	16%	.
O=C1c2ccccc2S(=O)(=O)c2cc(N3CCC4(CC3)OCCO4)ccc21	8%	108%	2%	11%	112µM*	-27%
C#CCOCCOCCOCCNc1nc(N2CCN(C(=O)CCCCCCCCCCNC(=O)[C@H](CO)n3cc(CCCSC)nn3)CC2)nc(N2CCN(C(=O)CCCCCCCCCCNC(=O)[C@H](CCCN=C(N)N)n3cc(C[C@@H](C)CC)nn3)CC2)n1	-30%	-30%	56µM*	?	-19%	?
Cn1c(=O)c2c(SCC(=O)NCC3CCCO3)nc(-c3cccc(F)c3)nc2n(C)c1=O (centres undefined)	.	4%	.	.	.	?
Cc1c(C(=O)N(C)C)sc2c1c(=O)n(-c1ccc(Cl)c(Cl)c1)c(=O)n2CC(=O)N1CCCCC1C (centres undefined)	.	9%	.	.	.	-12%
COc1cc(C=O)ccc1OS(=O)(=O)c1ccc(NC(C)=O)cc1	-4%	-14%	0%	14%	-5%	-14%
O=C1C=CC(=O)N1c1cccc(-c2ccccc2)c1	-5%	13µM*	?	-3%	3%	-14%
CC(=O)C1=C(c2cccc([N+](=O)[O-])c2)N(C(C)=O)n2c(C)nnc2S1	9%	-31%	10%	23%	3%	14µM*
COc1cccc(-c2nc(SCC(=O)Nc3nc(-c4ccccc4)c(C)s3)[nH]c(=O)c2C#N)c1	2%	1%	?	25µM*	-2%	-17%
COc1ccc(CN(C(=O)c2ccc(OCC(C)C)cc2)C2CCS(=O)(=O)C2)cc1 (centres undefined)	.	6%	.	.	.	2%
CC1CCN(c2ccc3c(c2)S(=O)(=O)c2ccccc2C3=O)CC1	89µM*	3%	40%	11%	28%	?
O=C1CC(=O)N(Cc2ccco2)C(=S)N1	4%	-5%	45µM*	14%	5%	-23%
COc1ccccc1/C=C(/C(=O)OCC(=O)Nc1ccc(N(C)C)cc1)c1ccccc1	3%	25%	-25%	50µM*	16%	-1%
CCCCCn1c(=O)[nH]c2cc(C(=O)Nc3ccc(OC)c(OC)c3)ccc2c1=O	.	0%	.	.	.	-15%
CCCCCCc1cc2cc(-c3nnc(-c4ccccc4OC)o3)c(=O)oc2cc1O	?	388%	87%	236%	-22%	14µM*
COc1ccc(/C=C2\OC(=S)N(C)C2=O)cc1	8%	8%	6%	-1%	10%	16%
CCc1ccc(-n2cccc2/C=C2/C(=N)N3C(=NC2=O)SN=C3S(C)(=O)=O)cc1	-4%	?	79µM*	-27%	-15%	?
CCN(CC)c1nc2ccccc2nc1C(C#N)C(=O)NCCc1ccccc1 (centres undefined)	14%	105%	-8%	32µM*	-133%	150%
COc1cc2c3nnc(-c4ccc(F)cc4)c-3cn(Cc3cccc(F)c3)c2cc1OC	-4%	68%	?	-18%	29%	?
CN(C)c1ccc(/C=C2\C(=N)N3N=C(CC(=O)N4CCCCC4)SC3=NC2=O)cc1	8%	136%	-9%	10%	100µM*	-20%
O=C1c2cccnc2-c2ncccc21	0%	-6%	-5%	4%	8%	-23%
COc1ccccc1/C=C(/C(=O)OCC(=O)Nc1ccccc1C)c1ccccc1	10%	7%	-23%	-26%	6%	-12%
Cn1cc(C2=C(c3ccc(Cl)cc3Cl)C(=O)NC2=O)c2ccccc21	-47%	-6%	?	15%	100µM*	-16%
CCCCN(C)CCNC(=O)Cn1ncc2c3ccccc3n(CCC)c2c1=O	.	?	.	.	.	-16%
CC(C)O/C(=N\S(=O)(=O)c1ccc(Cl)cc1)c1ccccc1	-1%	2%	2%	?	4%	-9%
SMILES	EPAC1 ag	GLP1R cytotox	EPAC1 antagonist	EPAC2 antag	EPAC2 ag	USP1 inh
Oc1ccc(N=Nc2ccc3c(c2)OCCO3)c2ncccc12	6%	10µM*	-11%	-22%	-3%	-5%
C=Cc1ccc(Cn2nc(-c3ccccc3)ccc2=O)cc1	8%	17%	-7%	22µM*	3%	-15%
Nc1nc(Sc2ccc([N+](=O)[O-])c3nonc23)c2[nH]cnc2n1	?	8.9µM*	-10%	-11%	-3%	-7%
CCOc1ccc(C2c3c(oc4ccc(C)cc4c3=O)C(=O)N2Cc2ccc3c(c2)OCO3)cc1OC (centres undefined)	.	-8%	.	.	.	-27%
Oc1c(Br)cc(Br)cc1CNc1cccc2cccnc12	15%	-18%	-26%	11µM*	2%	?
COc1ccc(C2=C(C)C(=NCCCN3CCN(c4cc(C)ccc4C)CC3)NS2(=O)=O)cc1	.	11%	.	.	.	16%
COc1cccc(NC(=O)CSc2nc3c([nH]c4ccccc43)c(=O)n2-c2ccccc2)c1	.	-22%	.	.	.	-16%
CC(=O)c1sc(NC(=O)CCS(=O)(=O)c2ccc(C)cc2)nc1C	4%	10µM*	2%	-10%	3%	-9%
Oc1c(N=Nc2ccccn2)ccc2ccccc12	-6%	5µM*	-14%	-2%	-11%	-27%
C=CCN1C(=O)/C(=C/c2ccc(OC(C)=O)c(OCC)c2[N+](=O)[O-])SC1=S	0%	?	71µM*	-29%	13%	14µM*
O=C(NCc1ccc(OC(F)(F)F)cc1)c1cccc2c1C(=O)c1ccc(N3CCCC3)cc1S2(=O)=O	8%	43%	-9%	79µM*	100µM*	17%
CCOc1ccc2nc(NC(=O)CSc3nc(-c4ccccc4)c(C#N)c(=O)[nH]3)sc2c1	-7%	3%	?	?	10%	?
CCOC(=O)CC(=O)CSc1nc(-c2cccnc2)ccc1C#N	16%	67%	7%	6%	24%	32µM*
Cc1ccc(Cl)cc1NC(=O)CCc1c(C)nc2c3cccnc3nn2c1C	.	0%	.	.	.	-11%
CCOC(=O)c1[nH]c2c(c1Cc1ccccc1)C(=O)CC(c1ccc(OC)cc1)C2 (centres undefined)	.	-24%	.	.	.	-3%
O=C(O)c1cccc(S(=O)(=O)Nc2ccc([N+](=O)[O-])cc2O)c1	-2%	-28%	-8%	0%	6%	-2%
Cc1cc(C)cc(NC(=O)NCCn2nnc3cc(S(=O)(=O)N(C)C)ccc32)c1	.	-5%	.	.	.	-9%

High-throughput results: PubChem BioAssay, National Center for Advancing Translational Sciences (NCATS)
